According to PubChem BioAssay (NCI):
Compounds without any hit were thinned out: in the full panel of roughly 83,000, 20% have a hit.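 Testing used 96-well plates and a 48-hour single-concentration exposure. Example: -40 means 40% of the starting cells died.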 Activity calls are given as the source filed them. Rule for the calls: active = growth percent below 10; inactive = the rest.

Columns and labels:
Assay in all cases: NCI-60 one-dose screen, 48 h (100 = growth as untreated, 0 = no growth, -100 = all killed)
Details in all cases: 10 µM unless noted
SR leukemia = test system: SR leukemia
RPMI-8226 leukemia = test system: RPMI-8226 leukemia
OVCAR-8 ovarian = test system: OVCAR-8 ovarian
OVCAR-5 ovarian = test system: OVCAR-5 ovarian
OVCAR-4 ovarian = test system: OVCAR-4 ovarian
SK-OV-3 ovarian = test system: SK-OV-3 ovarian
IGROV1 ovarian = test system: IGROV1 ovarian
OVCAR-3 ovarian = test system: OVCAR-3 ovarian
HS 578T breast = test system: HS 578T breast
NCI/ADR-RES ovarian = test system: NCI/ADR-RES ovarian
T-47D breast = test system: T-47D breast
BT-549 breast = test system: BT-549 breast
MDA-MB-435 melanoma = test system: MDA-MB-435 melanoma
MCF7 breast = test system: MCF7 breast
HCT-116 colon = test system: HCT-116 colon
HCC-2998 colon = test system: HCC-2998 colon
KM12 colon = test system: KM12 colon
SW-620 colon = test system: SW-620 colon

Measured: growth

COc1ccc(CN2c3ccccc3Sc3ccccc32)cc1F
active: OVCAR-3 ovarian -5.46% | NCI/ADR-RES ovarian 2.82% | MDA-MB-435 melanoma -33.5% | HCT-116 colon 8.54%
inactive: SR leukemia 16.9% | RPMI-8226 leukemia 21.2% | OVCAR-8 ovarian 23.7% | OVCAR-5 ovarian 43.1% | OVCAR-4 ovarian 49.2% | SK-OV-3 ovarian 16.8% | IGROV1 ovarian 35.5% | HS 578T breast 16.9% | T-47D breast 49.7% | BT-549 breast 49.9% | MCF7 breast 16% | HCC-2998 colon 17.8% | KM12 colon 14%

COc1ccc(-c2noc(C(=O)O)c2-c2cc(OC)c(OC)c(OC)c2)cc1
active: RPMI-8226 leukemia 0.35% | OVCAR-3 ovarian 9.65% | MDA-MB-435 melanoma -41.5%
inactive: SR leukemia 10.4% | OVCAR-8 ovarian 30.4% | OVCAR-5 ovarian 87% | OVCAR-4 ovarian 76.7% | SK-OV-3 ovarian 23.5% | IGROV1 ovarian 47% | HS 578T breast 13.3% | NCI/ADR-RES ovarian 27.7% | T-47D breast 27.2% | SW-620 colon 22.4% | MCF7 breast 18.9% | HCT-116 colon 19.4% | HCC-2998 colon 58% | KM12 colon 27.9%

CC(C)c1ccc(-n2c(=S)[nH]c3sc4cc(O)ccc4c3c2=O)cc1
inactive: SR leukemia 102% | RPMI-8226 leukemia 100% | OVCAR-8 ovarian 102% | OVCAR-5 ovarian 100% | OVCAR-4 ovarian 111% | SK-OV-3 ovarian 112% | IGROV1 ovarian 91.4% | OVCAR-3 ovarian 104% | HS 578T breast 92.4% | NCI/ADR-RES ovarian 103% | T-47D breast 105% | BT-549 breast 91.4% | MDA-MB-435 melanoma 100% | MCF7 breast 90.1% | HCT-116 colon 98.4% | HCC-2998 colon 103% | KM12 colon 105%

Cn1c(I)c(C#CCO[Si](C)(C)C(C)(C)C)c(=O)[nH]c1=O
active: SR leukemia -11.3%
inactive: RPMI-8226 leukemia 84.8% | OVCAR-8 ovarian 94.8% | OVCAR-5 ovarian 102% | OVCAR-4 ovarian 80% | SK-OV-3 ovarian 105% | IGROV1 ovarian 81.4% | OVCAR-3 ovarian 75.4% | HS 578T breast 106% | NCI/ADR-RES ovarian 102% | T-47D breast 61.9% | BT-549 breast 97.1% | MDA-MB-435 melanoma 97.4% | MCF7 breast 88% | HCT-116 colon 94.6% | HCC-2998 colon 99.7% | KM12 colon 107%

O=C(CSc1nc2ccc([N+](=O)[O-])cc2[nH]1)Nc1ccc([N+](=O)[O-])cc1
active: RPMI-8226 leukemia -17.5% | OVCAR-4 ovarian 1.39% | T-47D breast 3.64% | BT-549 breast 7.77% | HCT-116 colon 9.88%
inactive: SR leukemia 10.7% | OVCAR-8 ovarian 14.4% | OVCAR-5 ovarian 63.3% | SK-OV-3 ovarian 27% | IGROV1 ovarian 37.7% | OVCAR-3 ovarian 18.5% | HS 578T breast 31.7% | NCI/ADR-RES ovarian 36.3% | MDA-MB-435 melanoma 14.3% | MCF7 breast 16% | HCC-2998 colon 31.1% | KM12 colon 21.8%

N#C/C(=C\c1c(-c2ccccc2)[nH]c2ccccc12)C(N)=O
active: SR leukemia 9.47%
inactive: RPMI-8226 leukemia 46.2% | OVCAR-8 ovarian 102% | OVCAR-5 ovarian 107% | OVCAR-4 ovarian 62.5% | SK-OV-3 ovarian 93% | IGROV1 ovarian 77.1% | OVCAR-3 ovarian 81.2% | HS 578T breast 76.5% | NCI/ADR-RES ovarian 77.6% | T-47D breast 83.7% | MDA-MB-435 melanoma 15.7% | SW-620 colon 56.9% | MCF7 breast 50.4% | HCT-116 colon 76.9% | HCC-2998 colon 78.9% | KM12 colon 47.9%

COc1cc(OCc2cccc(Br)c2C)cc(OC)c1C=O
inactive: SR leukemia 82.6% | RPMI-8226 leukemia 52.8% | OVCAR-8 ovarian 89.9% | OVCAR-5 ovarian 55.5% | OVCAR-4 ovarian 67.7% | SK-OV-3 ovarian 94.8% | IGROV1 ovarian 61.8% | OVCAR-3 ovarian 87.1% | HS 578T breast 89.1% | NCI/ADR-RES ovarian 89.7% | T-47D breast 37.8% | MDA-MB-435 melanoma 87.8% | SW-620 colon 88.6% | MCF7 breast 63.9% | HCT-116 colon 68% | HCC-2998 colon 96.5% | KM12 colon 94.5%

COC1=CC(c2ccc[nH]2)=N/C1=C\c1[nH]c(C)c(C(=O)OC(C)C)c1C
inactive: SR leukemia 11.8%
active: RPMI-8226 leukemia -34.6% | OVCAR-8 ovarian 2.67% | OVCAR-5 ovarian -40.2% | OVCAR-4 ovarian -49.7% | SK-OV-3 ovarian 7.3% | IGROV1 ovarian -41.5% | OVCAR-3 ovarian -53.9% | HS 578T breast -32.8% | NCI/ADR-RES ovarian -12.5% | T-47D breast -69.2% | MDA-MB-435 melanoma -66.2% | SW-620 colon -29.2% | MCF7 breast -35.5% | HCT-116 colon -90.3% | HCC-2998 colon -53.2% | KM12 colon -66.3%

COc1cc(/C=C/C(=O)c2ccc(F)cc2)ccc1OCCCCOc1ccc(/C=C/C(=O)c2c(C)nc3ccccc3c2C)cc1OC
inactive: SR leukemia 79.2% | RPMI-8226 leukemia 79.3% | OVCAR-8 ovarian 78.3% | OVCAR-5 ovarian 108% | OVCAR-4 ovarian 76.5% | SK-OV-3 ovarian 107% | IGROV1 ovarian 101% | OVCAR-3 ovarian 92% | HS 578T breast 117% | NCI/ADR-RES ovarian 91.4% | T-47D breast 92.7% | MDA-MB-435 melanoma 94.4% | SW-620 colon 102% | MCF7 breast 80.1% | HCT-116 colon 90.8% | HCC-2998 colon 100% | KM12 colon 111%

Cn1cc(-c2csc(-c3cn(C(=O)OC(C)(C)C)c4ccc(Br)cc34)n2)c2ccnc(Cl)c21
active: HS 578T breast 2.06%
inactive: SR leukemia 39.2% | RPMI-8226 leukemia 79.4% | OVCAR-8 ovarian 59.8% | OVCAR-5 ovarian 105% | OVCAR-4 ovarian 65.3% | SK-OV-3 ovarian 82.8% | IGROV1 ovarian 89.1% | OVCAR-3 ovarian 97.3% | NCI/ADR-RES ovarian 71.8% | T-47D breast 66.8% | BT-549 breast 63.9% | MDA-MB-435 melanoma 63.7% | MCF7 breast 82.8% | HCT-116 colon 64.7% | HCC-2998 colon 95% | KM12 colon 90.4%

COc1ccc(OC)c(Nc2nnc(-c3ccc(O)c(OC)c3)o2)c1
inactive: SR leukemia 52.4% | RPMI-8226 leukemia 75% | OVCAR-8 ovarian 83.6% | OVCAR-5 ovarian 70% | OVCAR-4 ovarian 63.1% | SK-OV-3 ovarian 53.4% | IGROV1 ovarian 19.9% | OVCAR-3 ovarian 70.6% | HS 578T breast 39.6% | NCI/ADR-RES ovarian 68.7% | T-47D breast 43.9% | MDA-MB-435 melanoma 85% | SW-620 colon 78.6% | MCF7 breast 77.7% | HCT-116 colon 63.8% | HCC-2998 colon 90.6% | KM12 colon 20.4%

CCCNC(=O)Nc1ccc2cc3ccc(NC(=O)NCCC)cc3nc2c1
inactive: SR leukemia 37.2% | RPMI-8226 leukemia 76.1% | OVCAR-8 ovarian 74.5% | OVCAR-5 ovarian 90.1% | OVCAR-4 ovarian 65.2% | SK-OV-3 ovarian 95.1% | IGROV1 ovarian 34.4% | OVCAR-3 ovarian 70.1% | HS 578T breast 48.4% | NCI/ADR-RES ovarian 96.9% | T-47D breast 46.6% | MDA-MB-435 melanoma 77.4% | SW-620 colon 92% | MCF7 breast 62.6% | HCT-116 colon 76.3% | HCC-2998 colon 98.4% | KM12 colon 70.9%

Ic1ccc(OCCCCn2ccnc2)cc1
inactive: SR leukemia 45.1% | RPMI-8226 leukemia 73.5% | OVCAR-8 ovarian 95.5% | OVCAR-5 ovarian 64.4% | OVCAR-4 ovarian 44.7% | SK-OV-3 ovarian 80.9% | IGROV1 ovarian 71.9% | OVCAR-3 ovarian 39.2% | HS 578T breast 90.2% | NCI/ADR-RES ovarian 90.7% | T-47D breast 77.6% | BT-549 breast 88.4% | MDA-MB-435 melanoma 73% | MCF7 breast 89.7% | HCT-116 colon 65.9% | HCC-2998 colon 68.1% | KM12 colon 97.6%

CSc1nc(N)c(NS(=O)(=O)c2ccc(C(C)=O)cc2)c(=O)[nH]1
inactive: SR leukemia 119% | RPMI-8226 leukemia 110% | OVCAR-8 ovarian 107% | OVCAR-5 ovarian 104% | OVCAR-4 ovarian 117% | SK-OV-3 ovarian 117% | IGROV1 ovarian 106% | OVCAR-3 ovarian 105% | HS 578T breast 105% | NCI/ADR-RES ovarian 96.8% | T-47D breast 102% | BT-549 breast 98.4% | MDA-MB-435 melanoma 102% | MCF7 breast 85.9% | HCT-116 colon 92.7% | HCC-2998 colon 112% | KM12 colon 103%

CCCCn1c(=O)[nH]c(N)c([C@@H]2c3c([nH]c(=O)n(CCCC)c3=O)Oc3ccc4ccccc4c32)c1=O
active: SR leukemia 9.35% | OVCAR-8 ovarian 7.15% | IGROV1 ovarian 1.79% | OVCAR-3 ovarian -92.1% | NCI/ADR-RES ovarian 9.83% | MDA-MB-435 melanoma 5.95% | SW-620 colon -67.9% | HCT-116 colon -26.3% | KM12 colon -44.1%
inactive: RPMI-8226 leukemia 77.8% | OVCAR-5 ovarian 92.3% | OVCAR-4 ovarian 86.2% | SK-OV-3 ovarian 85% | HS 578T breast 103% | T-47D breast 81.1% | MCF7 breast 46% | HCC-2998 colon 83.3%

CS(=O)(=O)Nc1cc(-c2ccc3ncnc(Nc4ccc5c(cnn5Cc5ccc(F)cc5)c4)c3c2)cnc1Cl
active: RPMI-8226 leukemia 9.43% | IGROV1 ovarian -15.7% | OVCAR-3 ovarian 9.71% | HS 578T breast -9.56% | T-47D breast 5.06% | BT-549 breast 9.27%
inactive: SR leukemia 34% | OVCAR-8 ovarian 67.9% | OVCAR-5 ovarian 44.7% | OVCAR-4 ovarian 71% | SK-OV-3 ovarian 47.5% | NCI/ADR-RES ovarian 90% | MDA-MB-435 melanoma 45.3% | MCF7 breast 14.4% | HCT-116 colon 57% | HCC-2998 colon 59.1% | KM12 colon 71.8%

CN1CCc2nc3sc(C(N)=O)c(N)c3c(-c3cccs3)c2C1
active: OVCAR-3 ovarian -32.5% | HCT-116 colon 4.02% | KM12 colon 6.55%
inactive: SR leukemia 22.8% | RPMI-8226 leukemia 75.7% | OVCAR-8 ovarian 22.2% | OVCAR-5 ovarian 15.1% | OVCAR-4 ovarian 64.5% | SK-OV-3 ovarian 57.4% | IGROV1 ovarian 26.2% | HS 578T breast 32.4% | NCI/ADR-RES ovarian 40.6% | T-47D breast 42.9% | BT-549 breast 10.7% | MDA-MB-435 melanoma 29.6% | MCF7 breast 12.6% | HCC-2998 colon 53.5%

COc1ccc(C2CC(c3ccc(Nc4nc(Nc5ccccc5)nc(Nc5ccccc5)n4)cc3)=NN2C(C)=O)cc1 (stereo unspecified)
inactive: SR leukemia 88.2% | RPMI-8226 leukemia 73.7% | OVCAR-8 ovarian 83% | OVCAR-5 ovarian 104% | OVCAR-4 ovarian 89.7% | SK-OV-3 ovarian 124% | IGROV1 ovarian 118% | OVCAR-3 ovarian 91.4% | HS 578T breast 102% | NCI/ADR-RES ovarian 89.7% | T-47D breast 73.4% | BT-549 breast 166% | MDA-MB-435 melanoma 93.7% | MCF7 breast 129% | HCT-116 colon 96.5% | HCC-2998 colon 110% | KM12 colon 112%
